# Laboratory results published in PubChem BioAssay (EPA / NIEHS).
# Values joined by “and” are separate entries in the source; they are usually repeats but may differ in a detail not shown here. Equal values may be shown once. Inconclusive results are not listed. Active and inactive are the calls of the source. Rule for the calls, unless noted: active = hit-call score of the fitted dose curve at least 0.9, where 1 is the maximum; inconclusive = response in the unintended direction; inactive = score below 0.9.
# Columns and labels:
# [1] = test system: Thyroperoxidase (TPO), gene 54314; assay: CCTE_Simmons_AUR_rTPO: CCTE's Amplex UltraRed Assay for Thyroperoxidase (TPO) Inhibition, Simmons Lab (AID 2283662);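 for AC50: potency for loss of signal meaning inhibition of peroxidase activity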
# How it was run: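 Cell-free peroxidase activity assay using rat thyroid gland microsomes with excess H2O2 (300 uM) and 25 uM Amplex UltraRed. Compounds tested from 5 nM to 87.5 uM; fluorescence measured after 30 min at 37C, analysed relative to DMSO baseline.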
# [2] = CCTE_Simmons_CellTiterGLO_HEK293T: Viability Assessment in CCTE's Assays for Thyroperoxidase (TPO) Inhibition, Simmons Lab (AID 2283665);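 for AC50: cells exposed to compound for 24 h before readout; actives reduce ATP signal below DMSO vehicle meaning cytotoxicity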
# How it was run: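 HEK293T, 10 000 cells/well, DMEM + 1% FBS; 8-pt titration 5 nM–87.5 uM [final], 0.5% DMSO; 24 hr, 37C, 5% CO2; CellTiter-Glo luminescence; n=3 biological replicates.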
# [3] = Tanguay_ZF_120hpf_NC_legacy: (Legacy) Oregon State University Tanguay Lab 120 Hour Post-fertilization zebrafish Assay for Notochord and Tail Malformation (AID 2283656)
# How it was run: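 Dechorionated Tropical 5D wild-type zebrafish embryos, one per well from 6 hpf, statically exposed to 120 hpf at 28C in 0.64% DMSO final. Notochord distortion scored present/absent by brightfield; dead embryos excluded.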
# [4] = Tanguay_ZF_120hpf_TR_legacy: (Legacy) Oregon State University Tanguay Lab 120 Hour Post-fertilization zebrafish Assay for Touch Response (AID 2283667)
# How it was run: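 Tropical 5D wild-type zebrafish embryos were exposed statically in sealed, foil-covered plates at 28C until 120 hpf, with 0.64% (vol/vol) final DMSO. Touch response was scored as present or absent; embryos that died were not scored.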
# [5] = CCTE_Padilla_ZF_144hpf_TERATOSCORE: (Legacy) CCTE's 144 Hour Post-fertilization zebrafish Assay Teratoscore, Padilla Lab (AID 2283679; active = hit-call score of the fitted dose curve at least 0.9, where 1 is the maximum; inactive = score below 0.9;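 for AC50: zebrafish embryos with chorions exposed by immersion from 6-8 hpf to 5 dpf with daily renewal; teratogenicity score from eye scoring of death hatching and malformations at 144 hpf; higher score means more developmental defects relative to DMSO baseline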)
# How it was run: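 Larvae scored by eye at 144 hpf for death, hatching and malformations after a day in clean Hanks'. Before that, daily-renewed exposure at 80 uM (0.4% DMSO, 26C) from roughly 6-8 hpf through 5 dpf, 4 embryos per chemical.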
# [6] = STM_H9_OrnCyssISnorm_ratio: Stemina devTOX quickPredict H9 human embryonic stem cell (hESC)-based Assay for Ornithine (ORN):Cystine (CYSS) Ratio (AID 2283714)
# How it was run: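 Undifferentiated H9 hESCs were exposed to compound for 72h with media and chemical replaced every 24h. Final 24-h conditioned media were deproteinized and analysed by UPLC-HRMS. ORN and CYSS peak areas were normalized to C13 internal standards and the ratio taken versus 0.1% DMSO.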
# [7] = Tanguay_ZF_120hpf_ActivityScore_legacy: (Legacy) Oregon State University Tanguay Lab 120 Hour Post-fertilization zebrafish Assay Score for Activity (AID 2283742);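 for AC50: static exposure from 6 hpf until 120 hpf at 28 °C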
# How it was run: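 Tropical 5D wild-type zebrafish embryos, dechorionated with pronase at 4 hpf, were exposed singly from 6 hpf to 120 hpf statically at 28C in 0.64% DMSO. Malformations and mortality were scored as binary by brightfield, with the activity score combining 18 morphology components.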
# [8] = read-out: solute carrier (SLC10A1), SLC10A1 (gene 6554); assay: LTEA_HepaRG_SLC10A1: Life Technologies and Expression Analysis (LTEA) Assay for solute carrier (SLC10A1) using HepaRG (AID 2283657; active = hit-call score of the fitted dose curve at least 0.9, where 1 is the maximum; inactive = score below 0.9); details: mRNA level, 48 h; actives raise or lower the signal
# How it was run: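 Differentiated HepaRG cells were plated 48 h, then exposed in serum-free induction medium for 48 h to 8 concentrations (top 100 uM, half-log steps, 0.5% DMSO). SLC10A1 mRNA was quantified by qRT-PCR normalized to ACTB, GAPDH, POLR2A; bidirectional fit versus DMSO.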
# [9] = read-out: matrix metalloproteinase-1 (MMP1), MMP1 (gene 4312); assay: LTEA_HepaRG_MMP1: Life Technologies and Expression Analysis (LTEA) Assay for matrix metalloproteinase-1 (MMP1) using HepaRG (AID 2283658; active = hit-call score of the fitted dose curve at least 0.9, where 1 is the maximum; inactive = score below 0.9); details: mRNA level, 48 h; actives raise or lower the signal
# How it was run: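 Differentiated HepaRG cells, plated 48 h then switched to serum-free induction medium, were exposed in duplicate for 48 h to eight half-log concentrations up to 100 uM in 0.5% DMSO; MMP1 mRNA measured by qRT-PCR, normalized to ACTB, GAPDH, POLR2A.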
# [10] = read-out: Cytochrome P450 (CYP24A1_1), CYP24A1 (gene 1591); assay: LTEA_HepaRG_CYP24A1_1: Life Technologies and Expression Analysis (LTEA) Assay for Cytochrome P450 (CYP24A1_1) using HepaRG (AID 2283671; active = hit-call score of the fitted dose curve at least 0.9, where 1 is the maximum; inactive = score below 0.9); details: mRNA level, 48 h; actives raise or lower the signal
# How it was run: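 HepaRG, 48 h exposure, 8-pt half-log series from 100 uM in 0.5% DMSO, duplicates. Readout: TaqMan qRT-PCR of CYP24A1 mRNA, housekeeping-normalized (ACTB/GAPDH/POLR2A). Bidirectional curve fit vs DMSO baseline.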
# [11] = STM_H9_OrnithineISnorm_perc: Stemina devTOX quickPredict H9 human embryonic stem cell (hESC)-based Assay for Ornithine (ORN) Metabolite Biomarker, Normalized (AID 2283712; active = hit-call score of the fitted dose curve at least 0.9, where 1 is the maximum; inactive = score below 0.9;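 note: ornithine released into spent medium during last day measured by mass spectrometry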)
# How it was run: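 H9 human embryonic stem cells kept pluripotent receive test chemical over 72 h, refreshed daily by media exchange. Media from the closing 24 h is deproteinized and analysed by UPLC-HRMS on an amide column; ornithine signal is scaled to labelled standard and vehicle.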
# [12] = STM_H9_CystineISnorm_perc: Stemina devTOX quickPredict H9 human embryonic stem cell (hESC)-based Assay for Cystine (CYSS) Metabolite Biomarker, Normalized (AID 2283713; active = hit-call score of the fitted dose curve at least 0.9, where 1 is the maximum; inactive = score below 0.9)
# How it was run: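 H9 hESC, pluripotent; compound 72h, re-dosed q24h with medium change. Last-24h medium → 40% acetonitrile deproteinization → UPLC-HRMS. CYSS area / C13-CYSS standard, then % of 0.1% DMSO median.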
compound,measurement,setting,value
NC(=NCCCCCCN=C(N)/N=C(\N)Nc1ccc(Cl)cc1)/N=C(\N)Nc1ccc(Cl)cc1,outcome,[1],inactive
same,AC50,[2],7.96 µM (active)
CCCCc1oc2ccccc2c1C(=O)c1cc(I)c(OCCN(CC)CC)c(I)c1,outcome,[3],inactive
same,outcome,[4],inactive
same,AC50,[5],7.89 µM (active)
same,AC50,[6],5 µM (active)
same,outcome,[7],inactive
CCCCCCCCCCCCOC(=O)c1cc(O)c(O)c(O)c1,AC50,[1],1.05 µM (active)
same,AC50,[2],5.48 µM (active)
CCCCCCCCCCCCCCC,outcome,[3],inactive
same,outcome,[7],inactive
CCCCC=O,outcome,[3],inactive
same,outcome,[8],inactive
same,outcome,[9],inactive
same,outcome,[4],inactive
same,outcome,[10],inactive
same,AC50,[5],105 µM (active)
same,outcome,[7],inactive
O=C(c1ccccc1)c1ccccc1,outcome,[3],inactive
same,outcome,[4],inactive
same,AC50,[5],15.1 µM (active)
same,outcome,[6],inactive
same,outcome,[7],inactive
O=C1NS(=O)(=O)c2ccccc21,outcome,[3],inactive
same,outcome,[4],inactive
same,AC50,[11],0.113 µM (active)
same,outcome,[12],inactive
same,outcome,[6],inactive
same,outcome,[7],inactive
CN(Cc1cnc2nc(N)nc(N)c2n1)c1ccc(C(=O)N[C@@H](CCC(=O)O)C(=O)O)cc1,outcome,[3],inactive
same,AC50,[1],9.76 µM (active)
same,AC50,[2],0.0489 µM (active)
same,outcome,[4],inactive
same,AC50,[11],0.0773 µM (active)
same,AC50,[12],0.0873 µM (active)
same,AC50,[6],0.0863 µM (active)
same,outcome,[7],inactive
CCCCCCCCCCCC,AC50,[1],43.8 µM (active)
same,AC50,[2],31.8 µM (active)
Cc1[nH]nc2c1N=C(c1ccccc1Cl)c1cc([N+](=O)[O-])ccc1N2,outcome,[3],inactive
same,AC50,[1],2.9 µM (active)
same,AC50,[2],15.2 µM (active)
same,outcome,[4],inactive
same,AC50,[5],1.32 µM (active)
same,AC50,[11],2.08 µM (active)
same,AC50,[12],1.62 µM (active)
same,AC50,[6],1.85 µM (active)
same,outcome,[7],inactive
Cc1cc(C(=C2C=CC(=Nc3ccc(S(=O)(=O)O)cc3)C=C2)c2ccc(Nc3ccc(S(=O)(=O)O)cc3)cc2)cc(S(=O)(=O)O)c1N,AC50,[1],29.4 µM (active)
same,outcome,[2],inactive
CCCCCCCCCCCCOS(=O)(=O)O,outcome,[4],inactive
same,outcome,[5],inactive
same,AC50,[7],11 µM (active)
CC(=O)Nc1ccc(O)cc1,outcome,[4],inactive
same,outcome,[7],inactive
CC(C)c1c(C(=O)Nc2ccccc2)c(-c2ccccc2)c(-c2ccc(F)cc2)n1CC[C@@H](O)C[C@@H](O)CC(=O)O,AC50,[5],2.65 µM (active) and 3.07 µM (active)
